FBA Mtb inh: Mtb FBA enzyme inhibitors, primary screen, biochemical, fluorescence, strain H37Rv; Fructose-bisphosphate aldolase (Mycobacterium tuberculosis (strain ATCC 25618 / H37Rv)), …; purified M. tuberculosis FBA, fluorescence read-out; inhibition, % at 1 µM; hit rate 2.3% among 360,000; AID 588726, 2011; in the data active = inhibition above about 27%;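 note: 0% = vehicle and 100% = reference inhibitor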
Target sequence (P9WQA3 whole entry, looked up): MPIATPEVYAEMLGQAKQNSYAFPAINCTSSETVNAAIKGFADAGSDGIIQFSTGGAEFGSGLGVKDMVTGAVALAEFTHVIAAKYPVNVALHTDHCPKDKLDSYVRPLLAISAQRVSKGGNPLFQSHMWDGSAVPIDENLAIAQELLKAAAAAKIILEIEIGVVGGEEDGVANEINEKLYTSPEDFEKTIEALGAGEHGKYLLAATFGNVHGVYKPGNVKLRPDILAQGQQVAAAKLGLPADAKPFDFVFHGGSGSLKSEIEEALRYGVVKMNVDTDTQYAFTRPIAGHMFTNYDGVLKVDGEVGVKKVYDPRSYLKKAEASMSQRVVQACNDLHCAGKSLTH
Mtb betalactam: beta-lactam sensitization of Mtb H37Rv, H37Rv; M. tuberculosis H37Rv growth with meropenem, percent inhibition; inhibition, % at 25 µM; hit rate 0.27% among 330,000; call rule not given here;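 note: growth measured after seven days incubation then overnight dye step; 0% = bacteria only wells and 100% = bacteria with antibiotic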
GDH-TPI inh: GDH-TPI coupling enzyme inhibitors, primary screen, artefact control for M. tuberculosis FBA inhibitor project, biochemical, absorbance, full deck | GDH-TPI coupled enzyme counterscreen, NADH absorbance | inhibition, % at 4.8 µM | hit rate 1.2% among 360,000 | AID 588335, 2011; in the data active = inhibition above about 30%;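 note: 0% = DMSO wells and 100% = wells lacking the enzyme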
Mtb hypoxia inh: PubChem AID 1159583. M. tuberculosis hypoxia-regulated fluorescent reporter, fluorescence. fluorescence inhibition, % (no concentration beside the values). hit rate 0.1% among 300,000; in the data active = fluorescence inhibition mostly above about 23%, no sharp cut-off; inactive = mostly below about 17%
DUSP3 inh: VHR1 phosphatase inhibitors, primary screen, biochemical, absorbance, uHTS; hit rate 0.52% among 290,000; recombinant VHR phosphatase, pNPP absorbance; inhibition, % at 13.3 µM; in the data active = inhibition above about 50%
* = called active by the depositor; ? = inconclusive; . = not tested or not shown; + = active, no number. Rows were chosen to be rich in hits. Some 3.6% of all compounds tested hit in one or more screens of this group.

SMILES | FBA Mtb inh | Mtb betalactam | GDH-TPI inh | Mtb hypoxia inh | DUSP3 inh
CC(C)c1ccc(C(=O)OCC(=O)c2c(N)n(C)c(=O)n(C)c2=O)cc1 | 1 | 0 | 9 | 2 | .
CN(C)CCNC(=O)c1cc2c(s1)-c1ccccc1OC2 | + | 3 | 32* | 9 | 11
COC1=C/C(=C/c2c(N)n3c(nc2=O)sc2cc(S(C)(=O)=O)ccc23)C=CC1=O | -5 | -7 | 52* | . | 37
Cc1ccc(-c2cc(C(=O)NCc3ccco3)c3ccccc3n2)s1 | 113* | 2 | 24 | . | 10
O=C1NC(=O)N(c2ccc3c(c2)OCO3)C(=O)/C1=C/c1ccc(N2CCCCC2)o1 | -39 | 3 | -4 | 20 | 30
CC(=O)Nc1ccc(NC(=O)CC(C)=NNC(N)=S)cc1 | . | . | . | -1 | .
CC(=O)c1cccc(NC(=O)/C(=C\c2cccnc2)NC(=O)c2ccccc2)c1 | 0 | -8 | 2 | -1 | 22
CN(C(=O)c1ccc2c(=O)n3c(nc2c1)CCCCC3)c1ccccc1 | 2 | 0 | 2 | . | 53*
CCCCNC(=O)CC1S/C(=N/N=C/c2ccc(OC)cc2)NC1=O (stereo unspecified) | -2 | -10 | 33* | . | 26
COc1ccc(-c2nnc(NC(=O)c3ccco3)s2)cc1 | 1 | 8 | 45* | 5 | 16
Cc1cc(/C=C(\C#N)C(=O)N2CCCCC2)cc(C)c1O | -5 | -6 | 16 | -13 | 58*
CCOc1ccc(-c2nc(C#N)c(NCC3CCCO3)o2)cc1 (stereo unspecified) | 177* | 19 | 22 | 12 | 20
COc1ccc2[nH]c(=O)c(CN(C(=O)c3ccccn3)C3CCCCC3)cc2c1 | 11 | -2 | 12 | . | 15
NC(=NOC(=O)c1ccc([N+](=O)[O-])cc1)c1cccnc1 | . | . | . | 2 | .
COc1cccc(-c2ccc(C#N)c(SCC(=O)NCCc3ccccc3)n2)c1 | 4 | 8 | 4 | 4 | 13
CC1CN(C(C)CO)C(=O)c2cccc(NC(=O)Nc3ccc4c(c3)OCO4)c2OC1CN(C)C(=O)Nc1ccccc1 (stereo unspecified) | . | . | . | 12 | .
CCOC(=O)CN1C(=O)NC(c2ccccc2)C(C(C)=O)C1C (stereo unspecified) | . | . | . | 4 | .
CCCn1c(-c2ccccc2)nc2c(=O)n(C)c(=O)[nH]c21 | + | -11 | 9 | -3 | -1
CC=CC(=O)OCC(=O)Nc1nc2ccc(C)cc2s1 | . | . | . | -2 | .
CC(C)(C)c1ccc2c(c1)OC(C(=O)NN=Cc1ccccn1)CO2 (stereo unspecified) | . | . | . | -6 | .
O=C(NCc1ccccc1Cl)C1CCN(S(=O)(=O)N2CCCCCC2)CC1 | 2 | -7 | 5 | 7 | 54*
CCc1c(C)c2cc(Cl)c(O)c(CN(CC)CC)c2oc1=O | + | -10 | 13 | 6 | 13
Cc1ccc(C)c(S(=O)(=O)Nc2ccccc2C(=O)Nc2cc(C)on2)c1 | 135* | 8 | 15 | 8 | 5
CCCCCCOC(=O)CCc1c(C)nc(N)[nH]c1=O | 1 | -9 | 13 | 3 | 52*
Cc1cc(C(=O)N/N=C/C=C/c2ccccc2)c(C)o1 | -2 | 6 | 32* | . | -5
SMILES | FBA Mtb inh | Mtb betalactam | GDH-TPI inh | Mtb hypoxia inh | DUSP3 inh
CCOC1OC(C(=O)NCc2nc3ccccc3[nH]2)=CC(C2CC2)C1CCCO (stereo unspecified) | . | . | . | -9 | .
Cc1cc(C=NNC(N)=O)c(C)c(CO)c1 | . | . | . | -9 | .
Cc1oc2ccc(OC(C(=O)O)c3ccccc3)cc2c1C(=O)O (stereo unspecified) | 3 | ? | 3 | 15 | -5
Cc1ccc(-c2nnc(SCC(=O)Nc3ccc4c(c3)oc3ccccc34)n2C)c(Cl)c1 | 0 | -3 | 2 | -13 | 59*
O=C(NC1CCCCC1)C(c1ccc(Cl)cc1)N(C(=O)c1ccccn1)c1cccnc1 (stereo unspecified) | . | -3 | . | -1 | 57*
NS(=O)(=O)c1ccc(CNC(=O)c2cc(-c3ccccc3)nc3ccccc23)cc1 | 1 | 9 | 15 | 11 | 23
COc1ccc(CNC(=O)Nc2cccc(C(F)(F)F)c2)cc1OC | 2 | -10 | 4 | 1 | -22
COc1ccc(-c2oc3cccnc3c2C#CCO)cc1 | + | 56 | 32* | 2 | 36
Cc1ccc(/C=N/NC(=O)c2nnn(-c3nonc3N)c2CN(C)c2ccccc2)s1 | -1 | 1 | 34* | . | 10
O=C(NCC1CCCO1)c1cc2ccccc2[nH]1 (stereo unspecified) | 14 | -11 | 5 | 9 | 41
COc1cc(OC)c(C(=O)C=Cc2ccc(OC)c(OC)c2)c(OC)c1 | 0 | . | 35* | 0 | .
COc1cc(C=Nn2c(C3CCCCC3)n[nH]c2=S)cc(Br)c1O | . | . | . | 3 | .
COc1ccc(C2CC(=O)C=C(c3ccc(Oc4ccccc4)cc3)C2)cc1OC (stereo unspecified) | . | . | . | 15 | .

Compound activity: PubChem, several laboratories
